From PubChem
A selection follows.
aSyn 5UTR act = Activators via SNCA 5'UTR binding, MLPCN. alpha-synuclein 5'UTR reporter, activators screen. activity score, % (tested at 7.5 µM), hits read low. 7.1% of 300,000 active; in the data active = activity score below about -60%
An asterisk follows results filed as active.

SMILES	aSyn 5UTR act
O=C(NCCc1cccs1)c1cccs1	-147*
CC1CCCCC1NC(=O)c1cc2c(=O)n3ccccc3nc2n1C (centres undefined)	-66*
c1ccc(Nc2nc(-c3ccncc3)cs2)cc1	-151*
N#C/C(=C/c1ccc(N2CCCCCC2)o1)c1ccc(F)cc1	-111*
O=C(N=C1N=C2C=CC(Br)=CN2Cc2ccccc21)c1ccc([N+](=O)[O-])cc1[N+](=O)[O-]	-106*
Cc1ccc(-c2cn3cccc(C)c3n2)cc1	-75*
O=C(Nc1ccccc1O)c1ccccc1O	-133*
CC1CCCC(C)N1C(=O)C1CC(c2ccc(F)cc2)=NO1 (centres undefined)	-84*
O=C(COc1ccccc1O)Nc1ccccc1Cl	-99*
COc1ccc(Cl)cc1-c1nc(-c2ccc(Br)o2)no1	-123*
Cc1ccsc1/C=N/Nc1nc(=O)[nH]nc1C	-85*
COc1ccc(OCc2cccc(C(=O)Nc3ccc(CN4CCCCC4)cc3)c2)cc1	-112*
COc1ccc(/C=C/c2nc3ccccc3n2C)cc1	109
O=C(/C=C/c1ccc(Cl)c(Cl)c1)NC1=NCCS1	-104*
O=C(N/N=C/c1ccsc1)c1ccc2ccccc2n1	-97*
Cc1ccsc1/C=N/NC(=O)c1cccs1	-109*
CN(c1ccc(O)cc1)c1nc(-c2cccs2)cs1	-238*
O=C(N/N=C/c1cn(-c2cccs2)nc1-c1ccccc1)c1ccccc1Br	-73*
COc1ccc(/C=C/C2=NNC(=O)CC2)cc1	60
COc1ccccc1OCCNC(=O)c1ccc(Br)cc1	-106*
Cc1ccc(C(=O)/C=C/c2ccc3ncccc3c2)cc1	-68*
C(=N\Nc1nc2ccccc2[nH]1)/c1cccs1	-172*
Cc1cc(N)c(NC2=CC(=O)CC(C)(C)C2)cc1C	-108*
c1ccc(-c2cc3ccccc3[nH]2)cc1	-139*
COc1ccccc1N(Cc1ccccc1)S(=O)(=O)c1cccc(C(=O)Nc2ccc(C(C)=O)cc2)c1	-88*
SMILES	aSyn 5UTR act
CCOC(=O)c1cnc2c(-c3cccc(Br)c3)cnn2c1C	-127*
O=C(Nc1ccccc1O)c1ccc(NC(=O)C2CC2)cc1	-805*
CN(C)c1cccc(C(=O)N/N=C/c2ccsc2)c1	-157*
O=C(/C=C/c1c(F)cccc1Cl)c1ccc(O)cc1	-115*
C#CC[N+](C)(C)CCCCCCCCCC	75
Oc1ccccc1/C=N/NC1=NCCCCC1	-161*
Cc1ccc(N/N=C(\C#N)C(=N)N2CCCCCC2)cc1	-113*
CCSc1ncc(/C=N/Nc2ccc(Cl)cc2)n1C	-181*
CCc1cccc(NC(=O)COc2ccccc2)c1	-92*
COc1cc2ccccc2cc1C(=O)NCC(c1cccs1)N(C)C (centres undefined)	-106*
CCCCOC(=O)Nc1nnc(C(C)C)s1	-127*
CC(C)CN=c1cc(-c2ccccc2)oc2ccc(Cl)cc12	-123*
CCOc1ccc(C(=O)O/N=C(\N)c2ccccn2)cc1	62
Cc1ccc(-c2csc(N=C(N)N)n2)c(C)c1	-94*
C/C(=N\NC(=O)c1ccccc1O)c1ccc(NC(=O)Cc2ccccc2)cc1	-71*
COc1cc(CNc2ccc(CNc3ncn[nH]3)cc2)ccc1OCc1ccccc1	-117*
O=C(Nc1ncc(Cc2ccccc2)s1)C1COc2ccccc2O1 (centres undefined)	-190*
CSc1ccc(/C=C/c2cc(=O)c3ccccc3[nH]2)cc1	-69*
CC(=O)Nc1cccc(OCC(=O)Nc2ccccc2)c1	-114*
COc1ccc(C(=O)Nc2cnc(NC(=O)c3cccs3)cc2C)cc1	-83*
CC(=O)Nc1cccc(NC(=O)C(=O)Nc2ccc3c(c2)N(C(=O)C2CC2)CCC3)c1	-92*
Cc1cc2cc(CNC(=O)Nc3ccccc3)ccc2[nH]1	-98*
CCC(=O)c1ccc(OCc2ccc(C(=O)OC)cc2)cc1	-73*
CCc1ccc(-c2csc(NC(=O)Oc3ccccc3)n2)cc1	-161*
COc1ccc(C(=O)CC(=O)c2ccc(OC)cc2)cc1	-71*
SMILES	aSyn 5UTR act
CCN(CC)S(=O)(=O)c1cccc(C(=O)N[C@H](C(=O)Nc2nc3ccc(F)cc3s2)C(C)C)c1	-83*
COC(=O)c1nn(-c2ccc(-c3ccccc3)cc2)cc1O	67
O=C(/C=C/c1ccccc1)NC(=S)Nc1ccc(N2CCOCC2)cc1	-79*
C=CCN(CC=C)S(=O)(=O)c1ccc2nc(NC(=O)C3CCCO3)sc2c1 (centres undefined)	-89*
CN1CCN(c2ccc(NC(=O)c3ccc([N+](=O)[O-])o3)cc2Cl)CC1	61
CCOCC(=O)Nc1nnc(C2CCCCC2)s1	-123*
CCCCNC(=O)N(C)c1nc2ccccc2s1	-133*
COc1cc(C(=O)N/N=C/C2CC=CCC2)cc(OC)c1OC (centres undefined)	108
COC(=O)c1ccccc1NC(=O)NCCc1ccccc1OC	-134*
CC(C)Cc1ccc(C(C)C(N)=NCCc2ccccc2)cc1 (centres undefined)	-75*
Cc1cc(C)c(S(=O)(=O)Nc2ccc3c4c(cccc24)CC3)c(C)c1	106
Cc1cccc(C(=O)Oc2ccc(/C=N/O)cc2)c1	-72*
COC(=O)c1c(-c2cccs2)csc1NC(=O)c1cccnc1	-87*
COc1ccc(CC2(CO)COc3ccccc3C2=O)cc1 (centres undefined)	-64*
S=c1[nH]c(-c2ccc(Cl)cc2)cs1	-76*
C=CCN=C(NC#N)SCC(=O)c1cccc(OC)c1	-104*
COc1ccc(/C=C/c2ccc3c(Br)ccc(O)c3n2)cc1	-151*
CC(C)Cc1cc(C(=O)Nc2ccc(F)cc2F)no1	-139*
Cc1cccc(Nc2nc(N)c([N+](=O)[O-])c(N3CCCC(C)C3)n2)c1 (centres undefined)	59
COc1ccc(/C(O)=C2/C(=O)C(=O)N(c3ccccn3)C2c2ccc(C(C)C)cc2)cc1 (centres undefined)	-122*
O=C(c1ccc2c3n(nc2c1)-c1ccccc1CO3)N1CCOCC1	-114*
CC(C)CC(=O)Nc1cccc(-c2cn3ccsc3n2)c1	-126*
O=c1c2[nH]c3cccc(Cl)c3c2ncn1CC1CCCO1 (centres undefined)	-80*
COc1cc(/C=N/N=C2/NC(=O)C(CC(=O)O)S2)ccc1OCc1cccc(Cl)c1 (centres undefined)	-185*
C/C(CC(=O)Nc1ccc(C)c(Cl)c1)=N\NC(=O)c1ccccn1	-71*
SMILES	aSyn 5UTR act
CCc1ccc(/C=C2\SC(=S)N(CCCC(=O)Nc3ccc(C(=O)O)cc3)C2=O)cc1	109
O=C(Nc1ccc([N+](=O)[O-])cc1)c1ccccc1F	-154*
CCCC[n+]1c(-c2ccc(Cl)cc2Cl)csc1Nc1ccccc1	-128*
COc1ccc(-c2ccc(SCC(=O)NC3CCCCC3)nn2)cc1	-83*
CCn1c(C)c(C)c2cc(C(=O)NC3CCCCCC3)ccc21	-87*
O=C1/C(=C\Nc2ccc(OC(F)(F)F)cc2)CCN1c1ncccn1	-201*
COC1=C(Nc2ccccc2)C(=O)c2ccccc2C1=O	-73*
CCc1ccc(-c2nc(CSCC(=O)NCc3ccco3)c(C)o2)cc1	77
Cc1c(Cl)c([N+](=O)[O-])nn1CCCC(=O)NCCc1ccccc1	-64*
Clc1ccc(/C=N/Nc2nnc(Cl)c3ccccc23)cc1	-165*
Cc1c(-c2nc(N)nc(Nc3ccccc3F)n2)oc2ccccc12	-178*
O=C(Nc1ccc2cn[nH]c2c1)c1ccccc1F	-224*
COc1cccc(C(=O)Nc2ccc(C(F)(F)F)n(C)c2=O)c1	-71*
Nc1nc(N)c2sc3nc4c(cc3c2n1)CCC4	-107*
Cc1ccc(OCC(=O)N2CCCCC2)c(Br)c1	-125*
